Measured values taken from ChEMBL document CHEMBL1201862, “PubChem BioAssay data set” (2004).
Potency and affinity values are given separately. Unmarked numbers belong to inactive results. No cut-off for these calls is given here.

Each compound was assayed against T1, fMet-Leu-Phe receptor (Homo sapiens) (UniProt P21462) (assay: FPR1 fluorescent ligand binding inhibitors, dose response, cell-based, flow cytometry, Ki from IC50 (AID 724)).
T1 sequence (whole entry): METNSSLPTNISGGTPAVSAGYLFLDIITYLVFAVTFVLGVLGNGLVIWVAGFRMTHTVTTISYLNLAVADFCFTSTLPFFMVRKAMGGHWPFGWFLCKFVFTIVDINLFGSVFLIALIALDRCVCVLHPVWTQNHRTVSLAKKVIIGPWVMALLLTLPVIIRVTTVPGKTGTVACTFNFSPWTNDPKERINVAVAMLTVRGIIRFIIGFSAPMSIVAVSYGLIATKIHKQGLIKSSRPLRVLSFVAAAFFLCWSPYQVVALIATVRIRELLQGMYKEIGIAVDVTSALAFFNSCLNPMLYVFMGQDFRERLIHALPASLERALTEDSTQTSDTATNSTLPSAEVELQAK
Format: functional
Compound CC(C)C(=O)N(Cc1ccco1)S(=O)(=O)c1cccc2cccnc12 has a KI MICROM greater than 44.3 µM.
Cc1sc2c(c1C)c(=O)n(Cc1ccccc1)c(=O)n2Cc1ccccc1F was tested, and the KI MICROM was greater than 44.3 µM.
COc1ccc(-c2c(C)nn3c(=O)c4c([nH]c23)CCCC4)cc1 was tested, and the KI MICROM was greater than 44.3 µM.
In the case of COc1cccc(-c2ccnc3[nH]n(-c4ccccc4)c(=O)c23)c1, the KI MICROM is reported as greater than 44.3 µM.
COc1ccc(C2C(C(=O)N3CCCC(C)C3)c3ccccc3C(=O)N2C)cc1 (stereo not given) showed a KI MICROM greater than 44.3 µM.
Work on CCC(C)(C(=O)NC1CCCCC1)N(Cc1cccs1)C(C)=O (stereo not given) yielded a KI MICROM greater than 44.3 µM.
In the case of COc1ccc(OC)c(CNC(=O)Cn2c(=O)sc3ccccc32)c1, the KI MICROM is reported as greater than 44.3 µM.
Compound O=C(Oc1ccc2c(=O)c(Oc3ccccc3Br)c(C(F)(F)F)oc2c1)c1cccs1 has a KI MICROM greater than 44.3 µM.
With Cc1[nH]c2c(-c3ccc(Cl)cc3)c(C(F)(F)F)nn2c(=O)c1Cc1ccccc1 the KI MICROM was 2.5 µM (active).
For COCCN1C(=O)C(O)=C(C(=O)c2ccccc2)C1c1ccccc1OC (stereo not given), the KI MICROM was 12.4 µM.
CCc1cc2c(=O)c(-c3nc4ccccc4n3C)c(C)oc2cc1OC(C)=O was tested, and the KI MICROM was 0.3 µM (active).
For COc1cccc(/C=C2/C(=O)NN(c3ccc(C)cc3)C2=O)c1, the KI MICROM was greater than 44.3 µM.
COc1ccc(-c2c(C(F)(F)F)oc3cc(OC(=O)c4ccco4)ccc3c2=O)cc1OC was tested, and the KI MICROM was 3.3 µM (active).
O=C1CC(c2ccccc2C(F)(F)F)C2=C(CC(c3cccs3)CC2=O)N1 (stereo not given) gave a KI MICROM greater than 44.3 µM.
CCCC(=O)N(Cc1ccco1)S(=O)(=O)c1cccc2cccnc12 gave a KI MICROM greater than 44.3 µM.
Cc1cccc(C)c1NC(=O)C(NC(=O)Cc1cccs1)c1ccccc1 (stereo not given) showed a KI MICROM greater than 44.3 µM.
For COc1ccc(-c2c(C(F)(F)F)oc3cc(OC(=O)c4cccnc4)ccc3c2=O)cc1OC, the KI MICROM was 8.9 µM (active).
With COc1ccccc1-c1c(C(F)(F)F)oc2cc(OC(=O)c3ccco3)ccc2c1=O the KI MICROM was 1.1 µM (active).
Work on Cc1cccc(C2CC(=O)NC3=C2C(=O)CC(c2cccs2)C3)c1 (stereo not given) yielded a KI MICROM greater than 44.3 µM.
In the case of O=C(Oc1ccc2c(=O)c(-c3ccccc3Cl)c(C(F)(F)F)oc2c1)c1cccs1, the KI MICROM is reported as 1.1 µM (active).
